Assay results: paper PMC4336329 (PLoS ONE, 2015)
In all, about 310,000 compounds went through this assay and about 14,000 (4.5%) showed an effect of 50% or more. Effects have a minus sign here. The sample as a whole holds a higher share of strong results than the screen did.

target: human ether-à-go-go-related gene (hERG) potassium channel (human, UniProt Q12809); assay: primary screen, population patch clamp on CHO cells stably expressing hERG; higher = less effect of the substance
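Note: peak tail current of the secondary pulse compared with the same well before compound.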

Sequence of human ether-à-go-go-related gene (hERG) potassium channel (Q12809 whole entry, looked up): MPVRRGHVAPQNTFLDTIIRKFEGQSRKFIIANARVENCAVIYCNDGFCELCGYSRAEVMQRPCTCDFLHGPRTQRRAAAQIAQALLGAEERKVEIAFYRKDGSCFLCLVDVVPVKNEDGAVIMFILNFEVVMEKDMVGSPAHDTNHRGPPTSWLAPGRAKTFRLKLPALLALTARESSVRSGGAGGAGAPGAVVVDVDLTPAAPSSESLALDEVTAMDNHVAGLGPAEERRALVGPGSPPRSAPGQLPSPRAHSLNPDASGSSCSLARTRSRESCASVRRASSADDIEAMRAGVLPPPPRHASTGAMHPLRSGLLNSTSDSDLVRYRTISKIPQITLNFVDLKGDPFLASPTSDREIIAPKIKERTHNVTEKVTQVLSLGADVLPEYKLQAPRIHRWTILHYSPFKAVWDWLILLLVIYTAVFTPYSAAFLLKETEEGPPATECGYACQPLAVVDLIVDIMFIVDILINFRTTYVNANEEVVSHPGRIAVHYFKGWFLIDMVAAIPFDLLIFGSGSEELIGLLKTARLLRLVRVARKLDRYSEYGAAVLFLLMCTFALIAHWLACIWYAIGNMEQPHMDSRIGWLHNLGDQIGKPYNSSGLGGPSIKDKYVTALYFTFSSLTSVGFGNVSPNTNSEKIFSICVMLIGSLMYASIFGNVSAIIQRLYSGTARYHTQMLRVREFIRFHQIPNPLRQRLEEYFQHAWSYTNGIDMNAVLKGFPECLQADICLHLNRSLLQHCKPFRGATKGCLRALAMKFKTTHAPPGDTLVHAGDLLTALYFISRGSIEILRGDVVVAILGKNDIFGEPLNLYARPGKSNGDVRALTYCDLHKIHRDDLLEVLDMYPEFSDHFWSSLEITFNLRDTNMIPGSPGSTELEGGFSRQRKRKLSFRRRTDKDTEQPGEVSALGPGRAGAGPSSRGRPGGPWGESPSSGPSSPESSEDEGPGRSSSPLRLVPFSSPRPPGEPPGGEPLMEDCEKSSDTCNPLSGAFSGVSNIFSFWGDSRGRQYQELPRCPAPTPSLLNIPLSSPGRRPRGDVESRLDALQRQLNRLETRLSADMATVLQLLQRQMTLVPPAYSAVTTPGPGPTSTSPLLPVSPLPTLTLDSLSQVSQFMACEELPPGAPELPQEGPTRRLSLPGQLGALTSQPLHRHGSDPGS

| Structure (SMILES) | hERG current change (%, negative = inhibition) at 10uM [%] |
| --- | --- |
| CN(CC(=O)Nc1ccccc1Cl)C(=O)C1CCN(C(=O)c2ccc(Cl)cc2)CC1 | -35.1 |
| N#Cc1ccc(CN2CCN(C(=O)CNS(=O)(=O)c3ccc4c(c3)OCCCO4)CC2)cc1 | -20.8 |
| CC(C)=CCN1CCN(Cc2cccc3c2OCO3)CC1CCO (stereo not shown) | -12.6 |
| CC1CCCN(C(=O)CSc2nnc(-c3ccncc3)n2C)C1 (stereo not shown) | 45.9 |
| COc1ccc(CN2CCN(CCC(C)C)C(CCO)C2)cc1Cn1cccn1 (stereo not shown) | -48.1 |
| Cl.OCCNc1nc(N2CCN(c3ccccc3)CC2)nc2ccccc12 | -74.6 |
| Cn1c(O)c(/C=C2\N=c3ccccc3=C2CCNC(=S)NC2CC2)c(=O)n(C)c1=O | -44.6 |
| CCN(CC(=O)NCc1cccs1)C(=O)COc1ccc(C(N)=O)cc1 | 6.69 |
| Cn1c(=NC(=O)C2CC2)sc2cc(F)cc(F)c21 | -12.3 |
| O=C(Nc1cccc(C(F)(F)F)c1)c1cccnc1N1CCCC1 | 13.2 |
| CCC12CN3CCN(CC(C3)/C1=N/NC(=O)c1ccncc1)C2 | 21.2 |
| CCN1CCN(CCCNC(=O)CCC(=O)N2CC(C)Oc3ccc(C)cc32)CC1 (stereo not shown) | -12.5 |
| O=C(CC(C(=O)O)P(=O)(c1ccccc1)c1ccccc1)c1ccccc1 (stereo not shown) | 24.3 |
| O=C(NCCO)/C(=C\c1ccc([N+](=O)[O-])o1)NC(=O)c1ccccc1 | 1.55 |
| CCCN1CCN(C(=S)Nc2ccc3nc(N4CCN(CC)CC4)cc(C)c3c2)CC1 | 2.61 |
| COc1cccc(-c2nnc3sc(C4CCCCC4)nn23)c1 | -45.2 |
| COc1ccc(NC(=O)CSc2nnc(-c3ccco3)c(-c3ccco3)n2)cc1OC | -29.4 |
| COc1ccc(N2CCN(CCN3C(=O)c4ccccc4C3=O)CC2)cc1 | 17.6 |
| CC1(C)CC(=O)C=C(C(=O)N2CCCC(C(=O)c3cccc(Cl)c3)C2)O1 (stereo not shown) | -31 |
| Cc1ccc(N2CC(O)(c3cccs3)[N+]3=C2CCCC3)cc1.[Br-] (stereo not shown) | -32.3 |
| O=C(N/N=C/c1ccc([N+](=O)[O-])o1)c1cc(-c2ccc(-c3ccccc3)cc2)nc2ccccc12 | 17.7 |
| O=C(c1cc(-c2ccc(Cl)cc2)n[nH]1)N1CCN(C(=O)c2ccco2)CC1 | -68.9 |
| COc1ccc(S(=O)(=O)N2CCC(Cc3ccccc3)CC2)cc1NC(C)=O | 20.5 |

| Structure (SMILES) | hERG current change (%, negative = inhibition) at 10uM [%] |
| --- | --- |
| COc1ccc(C(=O)C2CCCN(Cc3c(F)ccc(F)c3F)C2)c(OC)c1 (stereo not shown) | -30.9 |
| COc1cc(C)nc(N2CCCC(C(=O)Nc3ccccc3Br)C2)n1 (stereo not shown) | 8.77 |
| CNS(=O)(=O)Cc1ccc2[nH]cc(CCN(C)C)c2c1 | 10.6 |
| Cc1cccc(C)c1NC(=O)CNC(=O)C(NC(=O)c1ccc(C(C)(C)C)cc1)C(C)C (stereo not shown) | 14.4 |
| CCN1CCN(c2cc(C)c3cc(NC(=S)N4CCN(c5ccccc5)CC4)ccc3n2)CC1 | -0.088 |
| CN(CCC1CCOCC1)Cc1cn[nH]c1-c1ccc(-c2ccccc2)cc1 | -62.6 |
| O=S(=O)(Nc1nc2ccccc2nc1N1CCc2ccccc2C1)c1ccc(Cl)cc1 | 7.74 |
| COc1ccc(-c2nc(C(=O)NCCCN3CCOCC3)cc3c2[nH]c2ccccc23)cc1OC | -72.2 |
| Cn1c(N)c(C(=O)COC(=O)c2ccco2)c(=O)n(C)c1=O | 5.09 |
| COc1cc(CN2CCc3ccc(NC(=O)CCc4ccccc4OC)cc3C2)ccc1O | -37.3 |
| Cc1c(C(=O)N2CCCC2)c(S(=O)(=O)Nc2cccc(Br)c2)c(C)n1C | 6.99 |
| COc1cc(/C=N/NC(=O)c2ccoc2C)ccc1OCCN1CCCCC1 | -31.6 |
| Cc1cccc(C(=O)NCC2CCN(C(=O)c3cccc(C)c3)CC2)c1 | -51.2 |
| COc1ccc(Nc2ncnc3c2c(C)c(C)n3CCCN(C)C)cc1 | -32.7 |
| COc1ccc(CCn2nnnc2C(c2ccc(Cl)cc2)N2CCN(C)CC2)cc1OC.Cl (stereo not shown) | -11.6 |
| O=C(NC1CCN(CC(=O)N(c2ccccc2)c2ccccc2)CC1)c1ccc([N+](=O)[O-])cc1 | -78 |
| N#CCC(=O)N/N=C\c1ccc(OC/C=C/c2ccccc2)cc1 | 14.4 |
| CCCOc1ccc(Cn2c(C)nc([N+](=O)[O-])c2SCC(O)COC)cc1[N+](=O)[O-] (stereo not shown) | -66 |
| Cc1ccc(C)c(N2CCN(S(=O)(=O)c3ccc4c(c3)OCCO4)CC2)c1 | 3.7 |
| CC(=O)c1ccc(N2CCN(C(=O)C3CCCN(S(=O)(=O)c4c(C)[nH]c(=O)[nH]c4=O)C3)CC2)cc1 (stereo not shown) | 23.4 |
| CNC.Cc1cccn2c(NCC3CCCO3)c(C(C)C)nc12.Cl (stereo not shown) | -12.7 |
| CCOC(=O)N1CCN(C(=O)C2CCN(S(=O)(=O)c3ccc(F)cc3)CC2)CC1 | -19.3 |
| C/C(=C\c1ccc(Cl)cc1)C(=O)c1c(C)cc(C)[nH]c1=O | 9.59 |

| Structure (SMILES) | hERG current change (%, negative = inhibition) at 10uM [%] |
| --- | --- |
| O=C(CCNS(=O)(=O)c1ccc(Cl)cc1)OCC(=O)N1CCN(C(=O)c2ccco2)CC1 | -47.4 |
| O=C(NCCCn1ccnc1)/C(=C/c1ccccc1)NC(=O)c1ccccc1 | -70.3 |
| CS(=O)(=O)c1ccc(NCCc2ccccn2)c([N+](=O)[O-])c1 | -22.7 |
| CCN(CC)c1ccc(S(=O)(=O)N(CC)CC)cc1NC(=O)c1cccnc1 | -72.5 |
| CCOP(=O)(OCC)C(NC(=O)Nc1ccc(Cl)cc1)C(=O)N(CC)CC (stereo not shown) | -13.4 |
| CCOC(=O)C1(CC2CC2)CCN(Cc2cc(Cl)c(O)c(OC)c2)CC1 | -57.1 |
| COc1ccc(-c2[nH]ncc2CN2CCN(Cc3cccs3)CC2)cc1F | -31.2 |
| COc1ccc(C(=O)NC(C)CCc2ccccc2)c(O)c1 (stereo not shown) | -55.5 |
| CCCCN(CC)CCNC(=O)Cn1cnc2sc(C)c(S(=O)(=O)N3CCC(C)CC3)c2c1=O | -19.1 |
| CCCCc1cc(=O)oc2cc(C)cc(O)c12 | -17.2 |
| O=C(Nc1ccc(-n2cnnn2)cc1)C1CCCN1C(=O)Nc1ccc(Br)cc1 (stereo not shown) | -79.9 |
| Cc1cc(NC(=O)C(C)SCC(=O)N(C)CC(=O)Nc2ccc(F)cc2)no1 (stereo not shown) | 7.59 |
| COc1ccc(Nc2nc(N)nc(CSc3nccn3C)n2)cc1 | 4.64 |
| O=C(C[n+]1cc(-c2ccc(Cl)cc2)n2c1CCCCC2)c1ccccc1.[Br-] | -12.5 |
| CC(CC(=O)OCC(=O)NCc1ccc(Cl)cc1)c1ccccc1 (stereo not shown) | -7.65 |
| COc1ccc(CCN2C(=O)c3cccc4cccc(c34)C2=O)cc1OC | 12.9 |
| Cc1ccc(-n2nnnc2-c2cnc(N3CCCC3)nc2C(F)(F)F)cc1 | -9.95 |
| O=C(Nc1ccc(Cc2ccncc2)cc1)c1cccc([N+](=O)[O-])c1 | 13.6 |
| CCCCn1c(=S)[nH]c2ccccc2c1=O | 13.7 |
| CC(O)CNCCCOc1ccccc1OCc1ccccc1.O=C(O)C(=O)O (stereo not shown) | -36.7 |
| O=C(CSc1nc(-c2ccccc2)c(-c2ccccc2)o1)NC1CCS(=O)(=O)C1 (stereo not shown) | -27.1 |
| O=C(NCC1CC1)[C@@H]1C[C@H]1[C@@H](NP(=O)(c1ccccc1)c1ccccc1)c1ccccc1 | -13.9 |
| C=CCNC(=O)C1CC(=O)N(c2ccc(Br)cc2)C1 (stereo not shown) | -7.08 |

| Structure (SMILES) | hERG current change (%, negative = inhibition) at 10uM [%] |
| --- | --- |
| Cc1cccc(CCNC(=O)CN(C)S(=O)(=O)c2cnc[nH]2)c1 | 4.07 |
| O=C1C2C3c4ccccc4C(c4ccccc43)C2C(=O)N1Cc1ccco1 (stereo not shown) | 5.12 |
| COc1cc(N2C(=O)c3ccccc3C2=O)c(Cl)cc1C(=O)OCC(=O)NCc1ccco1 | -56.1 |
| Cc1ccc(/C(=C\CN2CCCC2)c2ccccn2)cc1.Cl | -55.4 |
| Cc1cc(NC(=S)N(CCN2CCOCC2)Cc2ccccc2F)ccc1Cl | 24.1 |
| CCOc1ccccc1C(=O)NCCC(=O)O | 8.38 |
| CCCc1cc(=O)[nH]c(SCC(=O)Nc2cc(C)on2)n1 | -70.9 |
| O=C(Nc1ccc(S(=O)(=O)NCC2CCCO2)cc1)c1ccccc1 (stereo not shown) | 2.19 |
| C/C=C\C(=O)Nc1cccc(C2=NOC3(C2)C[C@@H](C(N)=O)N(C(=O)CCCCC)C3)c1 (stereo partly shown) | -31 |
| Cn1ncc(Br)c1C(=O)NC1CCCC1 | 24.1 |
| COc1ccc(C2=CC(=O)C[C@H](c3ccc(F)cc3)C2)cc1F | -16.5 |
| C=CCOC(=O)C1=C[C@H](c2coc3ccccc3c2=O)C[C@H](OCc2ccc(CO)cc2)O1 | -62.3 |
| O=C(CN1CCCC1)Nc1ccc(NC(=O)Nc2ccccc2Cl)cc1 | -21.5 |
| O=C(COc1ccc(Br)cc1Cl)NC1CCN(Cc2ccccc2)CC1 | -67.3 |
| CC(=O)N1N=C(c2ccc(NS(C)(=O)=O)cc2)CC1c1ccc2nccnc2c1 (stereo not shown) | -63.2 |
| C=C(C)c1cccc(C(C)(C)NC(=O)NCC2CCCO2)c1 (stereo not shown) | 3.74 |
| COc1ccc(C(=O)NC2CC2)cc1OC1CCN(Cc2ccc(F)c(F)c2)CC1 | -75.2 |
| CCOC(=O)C1=C(CN2CCN(C(=O)OCC)CC2)NC(=O)NC1c1ccc2c(c1)OCO2 (stereo not shown) | -18.4 |
| Cn1c(SCC(=O)c2cccs2)nnc1-c1ccco1 | 11.8 |
| CCC[N+](CC#Cc1ccccc1)(CCC)CC(=O)OCC | -1.25 |
| O=C(NCc1cccc(F)c1)C1CCC(=O)N(CCc2cccc(F)c2)C1 (stereo not shown) | -30.7 |
| O=Cc1ccccc1OCCCOc1cccc2cccnc12 | -4.59 |
